TrxR1 inh: rat TrxR1 inhibition; O89049; recombinant rTrxR1, NADPH fluorescence consumption, selenite substrate; Potency, µM (highest dose often 114 µM), inactives show at the top dose activity change, negative = inhibition, hits mostly inhibitors; hit rate 1% among 390,000; AID 588453; also: potency is read from the fitted curve at half-maximal effect; nearly all actives have a fitted effect of over 65% in size
Target sequence (O89049 whole entry, looked up): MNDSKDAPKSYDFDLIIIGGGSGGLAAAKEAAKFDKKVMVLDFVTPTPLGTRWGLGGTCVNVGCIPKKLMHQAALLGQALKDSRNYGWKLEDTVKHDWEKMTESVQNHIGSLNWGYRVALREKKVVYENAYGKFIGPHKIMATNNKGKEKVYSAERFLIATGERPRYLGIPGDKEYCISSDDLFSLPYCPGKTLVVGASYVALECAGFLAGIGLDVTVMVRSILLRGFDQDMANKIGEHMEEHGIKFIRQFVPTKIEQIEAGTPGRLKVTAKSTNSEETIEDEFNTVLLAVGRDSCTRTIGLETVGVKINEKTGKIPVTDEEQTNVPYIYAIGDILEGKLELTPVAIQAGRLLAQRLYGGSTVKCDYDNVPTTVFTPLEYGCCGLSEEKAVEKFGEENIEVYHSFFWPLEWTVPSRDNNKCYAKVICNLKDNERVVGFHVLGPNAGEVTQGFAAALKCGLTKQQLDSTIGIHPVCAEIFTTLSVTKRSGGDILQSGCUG
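Rat TrxR1 (90 nM in the dispensed reagent) was pre-reduced with 400 uM NADPH for 5 min at room temperature, then incubated with compound for 15 min. After 400 uM selenite was added, NADPH fluorescence (Ex 340/Em 450 nm) was followed for 8 min.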
RORgamma inh: inhibitors of mouse ROR gamma transcriptional activity; P51450; Drosophila S2 Gal4-RORgamma UAS-luciferase reporter, 20 h; Potency, µM (top dose mostly 53.6 µM), for inactives: at the highest dose activity change, negative = inhibition, most hits filed as inhibitors; hit rate 5.4% among 310,000; AID 2551; also: potency is read from the fitted curve at half-maximal effect; nearly all actives have a fitted effect of over 60% in size
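Luciferase reporter read in Schneider cells carrying Gal4-RORγ (mouse) and UAS-Photinus luciferase; cells given compound 1 h before 700 uM copper sulfate induction, then incubated 20 h at ambient temperature.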
TrxR1 substrate: rat thioredoxin reductase 1 substrate activity; AID 588456; purified TrxR1 substrate turnover, NADPH consumption readout; hit rate 0.01% among 390,000; Potency, µM (highest dose often 114 µM), inactives show at the top dose activity change, negative = substrate turnover; also: potency is read from the fitted curve at half-maximal effect; nearly all actives have a fitted effect of over 50% in size
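Rat TrxR1, dispensed at 90 nM, was prereduced with 400 uM NADPH (final) for 5 min at ~22 deg C, then incubated with compound 15 min before 400 uM selenite. A first-read NADPH fluorescence drop versus no-compound background flagged substrates.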
Coupling enz: coupling enzyme interference in Giardia aldolase counter-screen. coupling enzyme system counterscreen, AmpLite Red fluorescence. AID 2472. hit rate 0.67% among 290,000. activity change, negative = inhibition, % at 58.2 µM, hits read low; in the data active = activity change below about -30%
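Compounds tested against the coupling enzymes alone at 57.5 uM final; readout was AmpLite Red fluorescence (525/598 nm) after 20 min at RT.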
GALK inh: inhibitors of human galactokinase; Purified GALK, Kinase-Glo residual ATP luminescence; P51570; AID 1868; Potency, µM (top dose mostly 57.5 µM), for the others: at the top dose activity change, negative = inhibition, hits mostly inhibitors; hit rate 0.007% among 270,000; also: potency is read from the fitted curve at half-maximal effect
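GALK at 5 nM final was combined with compound, 35 uM ATP and 100 uM galactose in HEPES pH8.0 with MgCl2 and DTT. The reaction ran one hour at room temperature before luminescent ATP detection.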
VP16 counter: counter-screen for ROR gamma inhibitors: Gal4-VP16 reporter | AID 2546 | hit rate 3.5% among 310,000 | Drosophila S2 Gal4-VP16 UAS-luciferase, luminescence, 20 h | Potency, µM (top dose mostly 53.6 µM), without a hit: at the highest dose activity, negative = inhibition, actives largely listed as inhibitors;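 also: Gal4-VP16 expression switched on by copper sulfate through the metallothionein promoter; potency is read from the fitted curve at half-maximal effect; nearly all actives have a fitted effect of over 50% in size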
Numbers without * were called inactive; [ ] = dose if it differs, or a comment. Only some compounds are listed: those with a hit (about 5.9% of all), similar ones and a draw of the others. Unless noted, calls follow the shape of the dose curve; as a rule, active = well fitted curve in the direction sought with a large enough effect; inconclusive = small, poorly fitted or top-dose-only effect, or another doubt; inactive = no such curve, though single readings can be large; an effect the other way counts as inactive or inconclusive. % is scaled to controls: 0 for no effect and ±100 for the full control effect.

Screening O=C(COC(=O)Cn1cnc2ccccc21)Nc1cc(S(=O)(=O)N2CCOCC2)ccc1Cl returned TrxR1 inh 13%, RORgamma inh 54%, TrxR1 substrate 1%, Coupling enz 1, GALK inh 0% and VP16 counter 0%.
CCc1cc(SC#N)cc(C)c1NC(=O)CCl was read as TrxR1 inh inconclusive, RORgamma inh -44%, TrxR1 substrate 20%[57.1 µM], Coupling enz 1, GALK inh 0% and VP16 counter 0%.
Screening CCOC(=O)C1=C(C)N(CC)C(=S)NC1c1ccc(Cl)cc1 (stereo unspecified) returned TrxR1 inh 3%, RORgamma inh 7.1µM*, TrxR1 substrate 2%, Coupling enz 2, GALK inh 3% and VP16 counter 6.3µM*.
COc1ccc(NC(=S)Nc2ccc(N(C)C(C)=O)cc2)cc1 was read as TrxR1 inh 11%[57.1 µM], RORgamma inh -35%, TrxR1 substrate -4%, Coupling enz 3, GALK inh 0% and VP16 counter -15%.
Screening CCOC(=O)c1ccc(NC(=O)c2nc[nH]c2C(=O)N[C@@H](Cc2ccccc2)C(=O)OC(C)(C)C)cc1 returned TrxR1 inh 25%, RORgamma inh 2.8µM*, TrxR1 substrate -3%, Coupling enz -4, GALK inh -2% and VP16 counter 7.1µM*.
Screening O=C(NNc1cc(N2CCCC2)nc(N2CCCC2)n1)c1ccc([N+](=O)[O-])cc1 returned TrxR1 inh -4%[57.1 µM], RORgamma inh 1.4µM*, TrxR1 substrate -6%, Coupling enz -26, GALK inh 5% and VP16 counter 3.2µM*.
Screening O=C(N/N=C/c1ccc(-c2ccccc2Cl)o1)c1ccccc1 returned TrxR1 inh 8%[57.1 µM], RORgamma inh 3.5µM*, TrxR1 substrate 3%[57.1 µM], Coupling enz -1, GALK inh -1% and VP16 counter 7.9µM*.
O=C(O)c1cc2c(s1)-c1ccccc1CC2 was read as TrxR1 inh -15%, RORgamma inh -6%, TrxR1 substrate 545%, Coupling enz 0, GALK inh -3% and VP16 counter -5%.
For COc1ccc(-c2nc(=S)[nH][nH]2)cc1 the results were TrxR1 inh -22%[57.1 µM], RORgamma inh 10µM*, TrxR1 substrate -6%[57.1 µM], Coupling enz 3, GALK inh -4% and VP16 counter inconclusive.
O=C(C1=C(O)C(=O)N(CCCN2CCOCC2)C1c1ccncc1)c1cc2ccccc2o1 (stereo unspecified) was read as RORgamma inh 12%, Coupling enz 4, GALK inh -7% and VP16 counter -3%.
`COC(=O)c1ccc(N)cc1O` gave TrxR1 inh 1%, RORgamma inh -17%, TrxR1 substrate -2%, Coupling enz 3, GALK inh 1% and VP16 counter 1%.
Cc1nnc(N/N=C/c2ccc(-c3ccc(Br)cc3)o2)n1N was read as TrxR1 inh 16%[57.1 µM], RORgamma inh 3.2µM*, TrxR1 substrate -7%, Coupling enz -27, GALK inh -1% and VP16 counter 8.9µM*.
For CN(Cc1ccccc1)C(=S)NC(=O)c1ccccc1 the results were TrxR1 inh 23%[57.1 µM], RORgamma inh 1µM*, TrxR1 substrate 10%[57.1 µM], Coupling enz 0, GALK inh 0% and VP16 counter 2.8µM*.
Screening COc1cc(OC)c(-c2c3cc(O)c(=O)cc-3oc3cc(O)c(O)cc23)cc1OC returned TrxR1 inh -14%, RORgamma inh inconclusive, TrxR1 substrate -15%, Coupling enz -17, GALK inh 2% and VP16 counter inconclusive.
For CCc1ccc(Nc2n[n+](-c3ccccc3)c(-c3ccc(OCc4ccccc4)cc3)s2)cc1 the results were TrxR1 inh 24%[57.1 µM], RORgamma inh 7.9µM*, TrxR1 substrate -7%[57.1 µM], Coupling enz -1 and VP16 counter inconclusive.
C=CCNC(=O)c1ccc(Sc2ccc(C)cc2)c([N+](=O)[O-])c1 was read as TrxR1 inh 5%[57.1 µM], RORgamma inh 15%, TrxR1 substrate -13%, Coupling enz -1, GALK inh -1% and VP16 counter 0%.
`CC(=O)c1cccc(NC(=O)c2ccc3c(=O)n4c(nc3c2)CCCCC4)c1` gave TrxR1 inh 10%[57.1 µM], RORgamma inh 2.5µM*, TrxR1 substrate -5%[57.1 µM], Coupling enz 1, GALK inh -2% and VP16 counter 5µM*.
`CC(=O)NNC(=S)NC(=O)c1ccc(C)cc1` gave TrxR1 inh 12%, RORgamma inh 22%, TrxR1 substrate 12%[57.1 µM], Coupling enz 4, GALK inh 7% and VP16 counter -4%.
Cc1ccc(S(=O)(=O)c2nc(S(C)(=O)=O)sc2N2CCC(C)CC2)cc1 was read as TrxR1 inh 13µM*, RORgamma inh -5%, TrxR1 substrate 5%, GALK inh 0% and VP16 counter inconclusive.
Screening CCCCNC(=S)NNC(=O)c1csc(C)c1CC returned TrxR1 inh 3%, RORgamma inh 2.8µM*, TrxR1 substrate 0%, Coupling enz -1, GALK inh 2% and VP16 counter -27%.
For O=C(Nc1cccc(-c2nc3ccccc3s2)c1)C1=COCCO1 the results were TrxR1 inh -11%, RORgamma inh 27%, TrxR1 substrate -8%, Coupling enz -1, GALK inh -3% and VP16 counter 1%.
Screening O=C(NC1CCN(Cc2ccccc2)CC1)c1ccc(Cn2c(=S)[nH]c3ccc(N4CCOCC4)cc3c2=O)cc1 returned TrxR1 inh 7%[57.1 µM], RORgamma inh 2%, TrxR1 substrate 8%, Coupling enz 5, GALK inh 4% and VP16 counter -5%.
For O=C(COc1ccccc1Br)NC(=O)NC1CCCC1 the results were TrxR1 inh -5% and TrxR1 substrate -12%[57.1 µM].
`CC(C)C1=NN2C(=N)CC(=O)N=C2S1` gave TrxR1 inh inconclusive, RORgamma inh -24%, TrxR1 substrate 0%, Coupling enz -2, GALK inh 5% and VP16 counter -1%.
Cn1c(-c2ccccc2)cnc1SCC(=O)N1CCCc2ccccc21 was read as TrxR1 inh -5%, RORgamma inh inconclusive, TrxR1 substrate -4%, Coupling enz 1, GALK inh 1% and VP16 counter inconclusive.
For Nc1n[nH]c(-c2ccc([N+](=O)[O-])cc2[N+](=O)[O-])n1 the results were TrxR1 inh 5%, RORgamma inh -2%, TrxR1 substrate -9%, Coupling enz -1, GALK inh 4% and VP16 counter -13%.
`CC(C)C(=O)NC(=S)Nc1ccccc1N1CCN(C(=O)c2ccc(Cl)cc2)CC1` gave TrxR1 inh inconclusive, RORgamma inh 5.6µM*, TrxR1 substrate -10%, Coupling enz 1, GALK inh -3% and VP16 counter 5µM*.

From PubChem BioAssay
